About 83,000 compounds went through this panel and 20% of them were active in at least one assay; those are over-represented in the sample as a whole.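 In brief: 96-well plates, 48 h treatment, single concentration, percent growth endpoint.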 Unmarked numbers belong to inactive results. The source made the active and inactive calls. Rule for the calls: active = growth percent below 10; inactive = the rest.
Columns and labels:
Test in all cases: NCI-60 one-dose screen, 48 h (100 = growth as untreated, 0 = no growth, -100 = all killed)
Conditions in all cases: 10 µM unless noted
SR leukemia = system: SR leukemia
RPMI-8226 leukemia = system: RPMI-8226 leukemia
OVCAR-8 ovarian = system: OVCAR-8 ovarian
OVCAR-5 ovarian = system: OVCAR-5 ovarian
OVCAR-4 ovarian = system: OVCAR-4 ovarian
SK-OV-3 ovarian = system: SK-OV-3 ovarian
IGROV1 ovarian = system: IGROV1 ovarian
HS 578T breast = system: HS 578T breast
NCI/ADR-RES ovarian = system: NCI/ADR-RES ovarian
T-47D breast = system: T-47D breast
BT-549 breast = system: BT-549 breast
MDA-MB-435 melanoma = system: MDA-MB-435 melanoma
SW-620 colon = system: SW-620 colon
MCF7 breast = system: MCF7 breast
HCT-116 colon = system: HCT-116 colon
HCC-2998 colon = system: HCC-2998 colon
KM12 colon = system: KM12 colon

SMILES	growth (SR leukemia)	growth (RPMI-8226 leukemia)	growth (OVCAR-8 ovarian)	growth (OVCAR-5 ovarian)	growth (OVCAR-4 ovarian)	growth (SK-OV-3 ovarian)	growth (IGROV1 ovarian)	growth (HS 578T breast)	growth (NCI/ADR-RES ovarian)	growth (T-47D breast)	growth (BT-549 breast)	growth (MDA-MB-435 melanoma)	growth (SW-620 colon)	growth (MCF7 breast)	growth (HCT-116 colon)	growth (HCC-2998 colon)	growth (KM12 colon)
O=C(Nc1cc(Cl)cc(Cl)c1)Nc1ccc2oc(=O)ccc2c1	3.42% (active)	1.84% (active)	12.5%	36.4%	19.5%	25.7%	26.4%	39.4%	10.9%	3.54% (active)	29%	13.9%	17.3%	5.48% (active)	1.36% (active)	27.3%	11.5%
CN1CCN(c2ccc(C(=O)Nc3cccc(-c4cn(-c5ccc(S(N)(=O)=O)cc5)nn4)c3)cc2C(F)(F)F)CC1	-1.19% (active)	10.7%	86.7%	84.3%	84.8%	102%	86.9%	71%	101%	74.8%	73.5%	77.7%	50.4%	70.8%	71.4%	88.3%	59.1%
COc1ccc(/C=N\NC(=O)c2ccc3nc(-c4ccc(Br)cc4)[nH]c3c2)cc1	11.8%	42.1%	13.6%	79.2%	12.5%	62.8%	20%	14.8%	75.2%	55.8%	65.8%	35.5%	23.5%	15.8%	12.5%	59.4%	25.9%
C/C=C/C=C1\C[C@H]2CO[C@H](O2)C1=O	53.1%	95.4%	99.7%	103%	101%	103%	97.7%	107%	98.1%	98.4%	127%	101%	69.1%	67.1%	82.3%	114%	103%
COc1ccc2c(ccn2C(=O)N2c3ccccc3Sc3ccccc32)c1	22%	16.8%	31.9%	60.6%	66.5%	42.5%	39.2%	19.8%	11.6%	23%	34.3%	-18.9% (active)	16.8%	29.6%	31.6%	48.9%	24.2%
CN1CCN(Cc2ccc(NC(=O)c3cncc(C#Cc4cnc5ccc(O[C@H]6CCOC6)nn45)c3)cc2C(F)(F)F)CC1	-22.8% (active)	-15.3% (active)	-72.6% (active)	-62.5% (active)	-58.9% (active)	-26% (active)	-57.6% (active)	-34.1% (active)	-30.9% (active)	16.2%	-33.9% (active)	-86.8% (active)	-32.4% (active)	-62.6% (active)	-88.1% (active)	-61.3% (active)	-52.3% (active)
Cc1cn(-c2cc(NC(=O)c3cncc(C#Cc4cnc5ccc(O[C@H]6CCOC6)nn45)c3)cc(C(F)(F)F)c2)cn1	47.8%	85.4%	92.6%	80.3%	90.1%	119%	65.3%	73.7%	101%	98.2%	181%	76.5%	58.9%	44.6%	44.2%	84.7%	21.9%
Cc1cc(-c2ccc3nc(N)sc3c2)nc2ccc3[nH]ncc3c12	13.7%	39.6%	41.2%	57.6%	61.6%	31.5%	33.6%	6.21% (active)	13.6%	58.5%	33%	-44.2% (active)	15.7%	21%	21.8%	66.3%	34.6%
O=C1CSC(=O)N1Cc1cc2ccccc2nc1Cl	98.2%	98.8%	98.7%	101%	99.2%	110%	99.9%	97.1%	105%	92.5%	95.6%	99.3%	103%	92.5%	106%	105%	101%
COc1ccc(C2C(C#N)=C(N)Oc3c2sc2ccc(C)cc32)cc1 (centres undefined)	25.7%	36.5%	56%	51.4%	63%	41.2%	39.8%	3.28% (active)	23.6%	32.7%	26.8%	-26.4% (active)	13.9%	19.2%	22.1%	53.2%	24.2%
CC(=O)Nc1ccc(C)c(Nc2cc(-c3ccc(-n4cccn4)cc3)[nH]n2)c1	19.2%	50.3%	80%	93.3%	82.1%	59.3%	47.6%	42.3%	87.7%	53%	30.4%	-26.4% (active)	31.5%	23.4%	19.3%	83.2%	30.8%
O=C(/C=C/Nc1ccc(S(=O)(=O)O)cc1)c1ccc(F)cc1	90.8%	95.9%	99.5%	103%	105%	117%	109%	97.3%	97.3%	99.4%	119%	100%	94.8%	90%	107%	106%	104%
N#C/C(=C\c1ccc(N2CCCCC2)cc1)C(=O)Nc1sc2c(c1C#N)CCC2	97.6%	69.3%	99.8%	93.7%	84.5%	96.6%	102%	99.3%	95.7%	97.7%	108%	90%	100%	87.3%	89.8%	105%	96.5%
COc1ccc(Cn2cc3c(c2-c2ccccc2)CCCc2cnoc2-3)cc1[N+](=O)[O-]	32.6%	59%	80.2%	93.4%	68.8%	74.8%	64%	64.3%	42.5%	67.7%	81%	1.77% (active)	41.3%	34.4%	46.9%	85.7%	49.4%
CNC(=O)c1cc(Oc2ccc3nc(NC(=O)c4ccc(CN5CCCN(C)CC5)c(C(F)(F)F)c4)sc3c2)ccn1	-59.8% (active)	-31.1% (active)	32.4%	53.6%	52.3%	80.3%	60.6%	-1.04% (active)	60.6%	7.14% (active)	83.2%	-8.88% (active)	-70.9% (active)	-38.9% (active)	5.99% (active)	4.85% (active)	30.3%
CC(C)(C)n1nnnc1C(Nc1nccs1)c1cc2cccc3ccc4cccc1c4c32 (centres undefined)	84.5%	94.9%	97.6%	59.7%	95.3%	109%	85.5%	88.3%	103%	73.6%	100%	96.2%	98.8%	76.3%	91.7%	113%	101%
CC1(COc2ccc3ncc(C#Cc4cncc(C(=O)Nc5cc(C(C)(C)C)on5)c4)n3n2)COC1	34%	47.3%	35.5%	55.9%	55.6%	61.2%	25%	15.1%	22.2%	32.5%	81.3%	50%	38.2%	40.5%	17.9%	49.7%	15%

Source: PubChem BioAssay (NCI)
